Unmarked numbers belong to inactive results. Active and inactive are the calls of the source.

These results are taken from PubChem BioAssay.

This assay is described as follows: budding yeast growth modifiers under rapamycin – strain BY4716, OD600, 96 h, primary screen (AID 1091). Note: test concentration not given here. The conditions noted are these: S. cerevisiae BY4716 + rapamycin, higher = more signal, called active from +8 up or from −8 down.
`Cc1ccc(S[C@]2(C(=O)O)CC(=O)N(Cc3cc(C(F)(F)F)cc(C(F)(F)F)c3)[C@@H]2c2ccc(CO)cc2)cc1`: the z-score was -0.0248. For `CCOC(=O)[C@H]1[C@@H]2C(=O)N3CCC[C@H]3[C@H](O[Si](C(C)C)(C(C)C)C(C)C)[C@H]2C=C2CCN(S(=O)(=O)c3ccc(C)cc3)C[C@H]21`, the z-score was 1.04. Turning to `CO[C@H]1O[C@H](CO)[C@@H](OC(=O)Nc2ccccc2-c2ccccc2)[C@H](OC(=O)Nc2ccc3c(c2)OCO3)[C@H]1OC(=O)Nc1ccc2c(c1)OCO2`, the z-score was 7.32. To `COc1ccccc1CN1C(=O)c2ccccc2[C@@]2(Cc3ccccc3N(CC(F)(F)F)C2=O)[C@@H]1c1ccc(CO)cc1` belongs -1.7; to `CN(C)C(=O)[C@@]1(Cc2ccccc2CN=[N+]=[N-])N=C(c2ccc(OCCCO)cc2)O[C@H]1c1ccccc1CN=[N+]=[N-]`, 15.6 (active).

Consider `COc1ccc(CCN2C(=O)[C@@]3(Cc4ccccc42)c2ccccc2C(=O)N(Cc2ccccc2OC)[C@H]3c2ccc(CO)cc2)cc1`, for which the z-score is -1.42. Next, `O=C1C2C=CC(C(O)c3ccc(Br)cc3)N(Nc3ccccc3F)C2C(=O)N1c1ccccc1` (stereo unspecified): -1.26; `C=CCC(OC(C)=O)[C@@H]1[C@@H](N(Cc2cccc3ccccc23)C(=O)Cc2ccc(OC)cc2)c2cc(OCCCO)ccc2N1C(=O)c1ccc2ccccc2n1` (stereo partly specified): -1.24.

Consider `COC(=O)C(CC#Cc1ccc2c(c1)[C@]1(C(=O)N2)[C@H](c2ccccc2OCCO)N2[C@H](c3ccccc3)[C@H](c3ccccc3)OC(=O)[C@H]2[C@@H]1C(=O)NC[C@H](O)c1ccccc1)C(=O)OC`, for which the z-score is 4.78.

As to `COc1ccc([Si](C)(C)[C@H]2[C@H](CCO)O[C@@]3(C(=O)N(Cc4cccc(N5C(=O)COc6ccccc65)c4)c4ccccc43)[C@@H]2C)cc1`, the z-score was 16.8 (active). Next, `CCCCCCc1nc(C2CC2)cc2c1[Si](C(C)C)(C(C)C)OC2`: 0.0489; `C=CCNC(=O)[C@@H]1[C@H]2C(=O)O[C@H](c3ccccc3)[C@H](c3ccccc3)N2[C@H](c2ccc(O)cc2)[C@@]12C(=O)N(C(=O)OCCOC)c1ccc(C#CC3(O)CCCCCC3)cc12`: -0.26.

For the compound `CC(CO)N1C(=O)[C@@H]2[C@H]3C(=O)OCC=C[C@H]3OC23C=CCN(Cc2ccccc2)C(=O)[C@@H]13` (stereo partly specified), the z-score is -1.45. Next, `[N-]=[N+]=NCc1ccccc1C[C@@]1(C(=O)NCc2ccccc2)N=C(c2ccc(OCCCO)cc2)O[C@@H]1c1ccccc1N=[N+]=[N-]`: 6.91; `C=CCN1Cc2ccccc2[C@H]2OC(c3ccc(OCCCO)cc3)=N[C@@]2(CC=C)C1=O`: -0.397; `Cc1cc(C)cc(N2C(=O)CSC2c2cccc([N+](=O)[O-])c2)c1` (stereo unspecified): 1.37. Next, `CCOc1cc(C(O)C2C=CC3C(=O)N(C)C(=O)C3N2Nc2ccccc2)ccc1O` (stereo unspecified): 1.97; `[N-]=[N+]=Nc1ccccc1C[C@]1(C(N)=O)N=C(c2ccc(OCCCO)cc2)O[C@H]1c1ccccc1N=[N+]=[N-]`: -0.686. Regarding `NC(=O)NCC#Cc1ccc2c(c1)[C@]1(C(=O)N2)[C@H](C(=O)O)[C@H]2C(=O)O[C@H](c3ccccc3)[C@H](c3ccccc3)N2[C@@H]1c1ccc(OCCO)cc1`, the z-score was -0.524. Consider `CCCCCCc1nc(C2CC2)cc2c1[Si](C(C)C)(C(C)C)O[C@H]2c1ccccc1`, for which the z-score was -0.513.

Turning to `COc1cc2c(cc1OC)CN(C(=O)[C@@H]1[C@H]3C(=O)O[C@H](c4ccccc4)[C@H](c4ccccc4)N3[C@H](c3ccc(OCCO)cc3)[C@@]13C(=O)Nc1ccc(C#CC4(O)CCCCCC4)cc13)CC2`, the z-score is 5.25.

In the case of `O=C1C[C@@](C(=O)NCCN2CCOCC2)(c2ccc([N+](=O)[O-])cc2)[C@@H](c2ccc(CO)cc2I)N1C1CCCCC1`, the z-score is -1.05.

As for `COC(=O)[C@@]1(Cc2ccc(F)cc2)[C@H]2c3cc(C(=O)N4CCCC4)n(CCc4ccc(O)c(O)c4)c3C[C@H]2CN1C(=O)c1ccccc1`, the z-score is 1.96.

In the case of `CC(C)N1C(=O)C[C@@](C(=O)NCCCN(C)C)(c2ccc([N+](=O)[O-])cc2)[C@H]1c1ccc(CO)cc1`, the z-score is -0.525. To `COC(=O)C1=CC(CCCO)=CC(C2CC2)N(C)C=C1C(=O)OC` (stereo unspecified) belongs -1.62; to `COC(=O)c1c(CC[C@@H](CO)NC(=O)N2CCC[C@H]2Cn2cc(Cc3ccccc3)nn2)oc(C(C)=O)c1C(=O)OC`, -1.45; to `O=C(N1CCCCC1)[C@@]1(CCS(=O)(=O)c2ccccc2)COC(c2ccc(OCCCO)cc2)=N1`, -0.0556. Next, `CC1=C[C@@]2(CO)C(=O)[C@]3(CO3)[C@@H]1[C@H]1[C@]2(C)C=C(CO)C(=O)[C@]12CO2`: -0.946; `CCCNC(=O)[C@@]1(c2ccc([N+](=O)[O-])cc2)CC(=O)N(C2CCCCC2)[C@@H]1c1ccc(CO)cc1`: 1.11; `NC(=O)NCC#Cc1ccc2c(c1)[C@]1(C(=O)N2)[C@H](C(=O)NC[C@H](O)c2ccccc2)[C@H]2C(=O)O[C@H](c3ccccc3)[C@H](c3ccccc3)N2[C@@H]1c1ccc(OCCO)cc1`: 3.73. To `O=C1NC(=O)C2C1C=CC(C(O)CCc1ccccc1)N2Nc1ccc(Cl)cc1Cl` (stereo unspecified) belongs 0.0242; to `CCCCC=C[C@@H](NC(=O)c1ccc(-c2ccccc2)cc1)c1ccccc1`, -0.713.

For the compound `COc1ccc([Si](C)(C)[C@@H]2[C@@H](CC(=O)N(CCO)Cc3ccccc3)O[C@]3(C(=O)N(Cc4cccc(N5CCOC5=O)c4)c4ccccc43)[C@H]2C)cc1`, the z-score is 2.11. For the compound `CC(C)N1CC=CC23O[C@@H]4C=CCOC(=O)[C@@H]4[C@H]2C(=O)N(CCCO)[C@@H]3C1=O` (stereo partly specified), the z-score is -1.58. To `C=CCNC(=O)[C@H]1[C@@H]2C(=O)O[C@@H](c3ccccc3)[C@@H](c3ccccc3)N2[C@@H](c2ccc(O)cc2)[C@]12C(=O)N(C(=O)OCCOC)c1ccccc12` belongs 2.39; to `O=C1OCC=C[C@H]2OC34C=CCN(c5ccc(Cl)cc5)C(=O)[C@H]3N(CCO)C(=O)[C@@H]4[C@@H]12` (stereo partly specified), 0.0595.
